# Test results published in PubChem BioAssay (NCATS).
# Where “and” joins values, the source holds several entries; their conditions need not be identical. Identical values can stand only once. Records with an inconclusive call do not appear. A number with no mark means an inactive call. Calls of active or inactive are those of the source. Calls come from the whole dose curve; as a rule, active = well fitted inhibition curve with a large enough effect; inconclusive = small, poorly fitted or top-dose-only effect; inactive = flat fitted curve, though single readings scatter.
# Tested on: KB-3-1
# Experiment: Cytotoxic Profiling of Annotated Libraries Using Quantitative High-Throughput Screening (AID 1296008); note: nearly all actives have a fitted effect of over 60% in size
# Conditions: Five cell lines viability, CellTiter-Glo ATP luminescence, 48-72 h; max response: hits give low values
# Description: Cell-based phenotypic screening is a commonly used approach to discover biological pathways, novel drug targets, chemical probes and high-quality hit-to-lead molecules. Many hits identified from high-throughput screening campaign are ruled out through a series of follow-up potency, selectivity/specificity, and cytotoxicity assays. Prioritization of molecules with little or no cytotoxicity for a more in-depth downstream evaluation influence the future direction of projects, so cytotoxicity profiling of the screening libraries at early stage is essential for increasing the likelihood of candidate success. […] For the annotated library, we also examined the primary targets and mechanistic pathways regularly associated with cell death. To our knowledge, this is the first study to use high-throughput screening to profile large libraries for cytotoxicity assessment in both normal and cancer cell lines. In summary, the results generated here constitutes a valuable resource for the scientific community and provides insight on identifying cytotoxic compounds with particular mechanisms of action, and prioritizing compounds with suitable cytotoxicity profile for further evaluation.
# A pintool (Kalypsys) was used to transfer 23 nL of compound solution to the 1536-well assay plates. After 48 or 72 hr incubation at 37 degree Celsius, 5% CO2 and 95% humidity, 2.5 uL of CellTiter-Glo (Promega) was dispensed into each well using a dispenser (Aspect Automation, St. Paul, MN) with solenoid valves (Lee Valves, Westbrook CT). Plates were left at room temperature for 10 min before imaging the ATP-coupled luminescence using a ViewLux microplate imager (PerkinElmer, Waltham, MA).
# % is set by controls: 0 for no effect and ±100 for the full control effect; potency is the fitted concentration of half-maximal effect.
SMILES,outcome,max response,Potency
COc1cc(C(=O)OC(COCCC(C)C)CN2CCOCC2)cc(OC)c1OC (stereo not given),inactive,,
CC(=O)O[C@@H]1C(=O)O[C@@H]2[C@H]1OC(=O)[C@@H]2OC(C)=O,inactive,,
CC1c2ccccc2CN1NC(=O)c1ccc(Cl)c(S(N)(=O)=O)c1 (stereo not given),,8.25%,
CCOC(=O)NNc1ccc(N(CC)CC(C)O)nn1 (stereo not given),,-6.42%,
O=C(Oc1ccccc1)c1cccc(C(=O)Oc2ccccc2)c1,,-6.63%,
COc1cc(C=O)ccc1O,,-6.73%,
CCOC(=O)OCC/C(SC(=O)OCC)=C(\C)N(C=O)Cc1cnc(C)nc1N,,-13.2%,
C[N+]1(C)CCC(OC(=O)C(O)(c2ccccc2)C2CCCC2)C1 (stereo not given),,-6.32% and -2.46%,
CN1CCCN(C(c2ccccc2)c2ccc(Cl)cc2)CC1 (stereo not given),,0.505%,
c1ccc2occc2c1,,-9.71%,
CN1[C@@H]2CC[C@H]1CC(NC(=O)n1c(=O)[nH]c3ccccc31)C2 (stereo not given in full),,-6.43%,
CN1CCC(N(Cc2cccs2)c2ccccc2)CC1,,-11.3%,
Cc1nn(-c2ccccc2)c(C)c1/C=N/N1CCN(Cc2ccccc2)CC1,,8.96%,
CC(=O)N[C@@H](CCC(N)=O)C(=O)O,,-6.88%,
O=C(Oc1ccccc1)c1ccccc1O,,-0.601%,
CCOC(=O)Cn1cccc1-c1nc(-c2ccc(OC)cc2)c(-c2ccc(OC)cc2)s1,,5.97%,
CC(C)(C)c1nnc(NS(=O)(=O)c2ccccc2)s1,,3.82%,
CCNC(=O)NCCCOc1cccc(CN2CCCCC2)c1,,-12.8%,
C[N+](C)(CCOc1ccccc1)Cc1cccs1,,-7.87%,
N#C/C(=C1/SC[C@@H](c2ccc(Cl)cc2Cl)S1)n1ccnc1,,-3.46% and -14.6% and -17.3%,

SMILES,outcome,max response,Potency
O=C(O)[C@@H](O)[C@H](O)[C@H](O)[C@@H](O)C(=O)O,,-10.9%,
CC(C)OC(=O)c1cc2c(OCC(O)CNC(C)(C)C)cccc2[nH]1 (stereo not given),,-5.12%,
CC(=O)OC/C=C(C)/C=C/C=C(C)/C=C/C1=C(C)CCCC1(C)C,,-3.66%,
Oc1ccccc1,,-6.38%,
Nc1c(NC/C=C\COc2cc(CN3CCCCC3)ccn2)c(=O)c1=O,,,23.1 µM (active)
Brc1ccc([C@H]2CN3CCSC3=N2)cc1,,5.27%,
CSc1ccc(/C=C2/C(C)=C(CC(=O)O)c3cc(F)ccc32)cc1,,-18.2%,
CC(CCc1ccc2c(c1)OCO2)NN (stereo not given),,-13.1%,
CC(=O)Nc1c(I)c(NC(C)=O)c(I)c(C(=O)O)c1I,,-3.56%,
CC(=O)Nc1ccc(S(=O)(=O)Nc2cc(C)on2)cc1,,-4.05%,
COC(=O)C1=C(C)NC(COC(N)=O)=C(C(=O)OC(C)C)C1c1cccc(Cl)c1Cl (stereo not given),,2.72%,
Nc1c[n+](N2CCOCC2)no1,,-10.9%,
OC[C@]1(O)OC[C@@H](O)[C@H](O)[C@@H]1O,,-6.46%,
O=C(O)c1ccccc1Nc1cc(Cl)ccc1C(=O)O,,-6.82%,
CO[C@@]1(NC(=O)CSC[C@@H](N)C(=O)O)C(=O)N2C(C(=O)O)=C(CSc3nnnn3C)CS[C@@H]21,,-3.72%,
Cc1ncc(CO)c(CO)c1O,,-24.2%,
O=[N+]([O-])c1nccn1CO[C@@H](CO)[C@H](O)CO,,2.05%,
CC(C)N(CCC(=O)c1ccc2ccccc2c1)Cc1ccccc1,,-5.46%,
NCC(=O)O,,-10.5%,
O=C(CCCCC(=O)Nc1c(I)cc(I)c(C(=O)O)c1I)Nc1c(I)cc(I)c(C(=O)O)c1I,,-11.9%,
